Reference: the supplement of paper PMC11732987, “Enantioselective OTUD7B fragment discovery through chemoproteomics screening and high-throughput optimisation” (Communications Chemistry, 2025)

How the values were obtained:
Assay in all cases: log2 ratio of Biotin-Ahx-Ub-VS probe labelling (fragment/DMSO); higher = less target engagement (more negative = stronger competition), active = hit call of the paper (q ≤ 0.05, log2 ratio ≤ -1)
Settings in all cases: compound concentration: 200 uM; treatment time: 3 h
[1] = biological target: USP34 (UniProt Q70CQ2)
In short: (§1)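 HEK293T lysate, 495 µg per sample in Tris/CHAPS/IGEPAL buffer with protease inhibitors, was treated in triplicate with fragment at 200 µM or vehicle for 3 h and then with Biotin-Ahx-Ub-VS at 0.5 µM final for 1 h. Labelled DUBs were NeutrAvidin-enriched, digested with LysC and trypsin, and run by diaPASEF LC-MS/MS. Spectronaut label-free quantities were global-median-normalised, and values are average log2 fragment/vehicle ratios by unpaired t-test on proteins with ≥2 unique peptides.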

[2] = biological target: T1, USP36 (UniProt Q9P275)
T1 sequence (whole entry): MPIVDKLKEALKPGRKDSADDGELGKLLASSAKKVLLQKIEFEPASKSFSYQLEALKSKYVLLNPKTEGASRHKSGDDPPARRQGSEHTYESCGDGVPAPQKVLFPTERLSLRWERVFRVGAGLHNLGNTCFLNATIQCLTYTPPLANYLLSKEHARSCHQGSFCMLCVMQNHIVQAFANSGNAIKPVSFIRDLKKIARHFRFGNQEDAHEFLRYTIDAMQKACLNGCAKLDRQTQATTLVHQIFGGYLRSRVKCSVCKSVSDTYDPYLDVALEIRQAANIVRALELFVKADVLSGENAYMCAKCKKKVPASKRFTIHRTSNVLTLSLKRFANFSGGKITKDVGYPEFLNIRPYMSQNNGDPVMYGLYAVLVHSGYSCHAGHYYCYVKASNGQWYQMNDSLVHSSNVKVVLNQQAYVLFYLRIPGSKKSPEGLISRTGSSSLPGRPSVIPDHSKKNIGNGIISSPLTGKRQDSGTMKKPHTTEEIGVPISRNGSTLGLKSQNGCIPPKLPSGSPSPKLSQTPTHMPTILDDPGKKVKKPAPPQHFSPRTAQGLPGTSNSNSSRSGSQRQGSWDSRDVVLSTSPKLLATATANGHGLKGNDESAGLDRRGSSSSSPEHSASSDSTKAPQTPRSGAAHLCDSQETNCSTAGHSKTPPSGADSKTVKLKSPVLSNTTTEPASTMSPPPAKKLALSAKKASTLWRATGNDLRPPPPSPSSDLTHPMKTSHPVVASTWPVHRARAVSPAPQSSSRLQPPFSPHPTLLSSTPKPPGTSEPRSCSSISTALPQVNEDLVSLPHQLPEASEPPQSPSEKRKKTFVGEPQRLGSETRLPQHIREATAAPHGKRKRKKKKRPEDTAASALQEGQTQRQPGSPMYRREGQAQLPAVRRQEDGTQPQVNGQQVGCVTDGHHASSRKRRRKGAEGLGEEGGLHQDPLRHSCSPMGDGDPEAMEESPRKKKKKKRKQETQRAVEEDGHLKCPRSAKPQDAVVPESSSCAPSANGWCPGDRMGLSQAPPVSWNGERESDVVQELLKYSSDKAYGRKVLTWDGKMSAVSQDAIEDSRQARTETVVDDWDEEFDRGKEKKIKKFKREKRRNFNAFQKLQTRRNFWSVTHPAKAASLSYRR
In short: as §1

[3] = biological target: T2, USP38 (UniProt Q8NB14)
T2 sequence (whole entry): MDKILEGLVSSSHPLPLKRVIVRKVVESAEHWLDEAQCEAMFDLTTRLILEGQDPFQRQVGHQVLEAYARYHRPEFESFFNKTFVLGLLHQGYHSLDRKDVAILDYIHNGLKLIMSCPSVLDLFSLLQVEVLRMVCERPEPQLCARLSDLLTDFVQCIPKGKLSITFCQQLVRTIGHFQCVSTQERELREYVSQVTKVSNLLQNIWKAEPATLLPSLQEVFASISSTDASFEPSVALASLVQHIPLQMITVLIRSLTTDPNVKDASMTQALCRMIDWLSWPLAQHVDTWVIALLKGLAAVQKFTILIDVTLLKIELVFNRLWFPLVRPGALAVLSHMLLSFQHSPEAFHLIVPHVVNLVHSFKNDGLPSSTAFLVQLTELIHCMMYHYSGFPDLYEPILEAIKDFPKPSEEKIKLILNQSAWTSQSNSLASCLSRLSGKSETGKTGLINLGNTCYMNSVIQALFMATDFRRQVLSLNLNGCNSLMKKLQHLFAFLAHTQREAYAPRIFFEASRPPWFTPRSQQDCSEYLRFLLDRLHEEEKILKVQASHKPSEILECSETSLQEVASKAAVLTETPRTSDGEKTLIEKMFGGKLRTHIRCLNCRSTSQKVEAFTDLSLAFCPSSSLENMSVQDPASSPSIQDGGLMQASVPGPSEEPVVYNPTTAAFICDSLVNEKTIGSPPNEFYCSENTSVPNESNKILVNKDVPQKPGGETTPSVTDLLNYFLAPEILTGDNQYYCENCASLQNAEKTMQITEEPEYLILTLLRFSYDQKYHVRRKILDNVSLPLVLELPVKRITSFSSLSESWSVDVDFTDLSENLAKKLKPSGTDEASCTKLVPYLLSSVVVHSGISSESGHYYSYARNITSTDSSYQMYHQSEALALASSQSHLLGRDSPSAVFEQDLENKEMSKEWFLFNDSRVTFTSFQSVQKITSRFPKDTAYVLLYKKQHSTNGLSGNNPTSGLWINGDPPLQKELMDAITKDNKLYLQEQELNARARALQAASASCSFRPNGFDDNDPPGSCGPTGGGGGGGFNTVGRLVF
In short: as §1

[4] = biological target: T3, USP39 (UniProt Q53GS9)
T3 sequence (whole entry): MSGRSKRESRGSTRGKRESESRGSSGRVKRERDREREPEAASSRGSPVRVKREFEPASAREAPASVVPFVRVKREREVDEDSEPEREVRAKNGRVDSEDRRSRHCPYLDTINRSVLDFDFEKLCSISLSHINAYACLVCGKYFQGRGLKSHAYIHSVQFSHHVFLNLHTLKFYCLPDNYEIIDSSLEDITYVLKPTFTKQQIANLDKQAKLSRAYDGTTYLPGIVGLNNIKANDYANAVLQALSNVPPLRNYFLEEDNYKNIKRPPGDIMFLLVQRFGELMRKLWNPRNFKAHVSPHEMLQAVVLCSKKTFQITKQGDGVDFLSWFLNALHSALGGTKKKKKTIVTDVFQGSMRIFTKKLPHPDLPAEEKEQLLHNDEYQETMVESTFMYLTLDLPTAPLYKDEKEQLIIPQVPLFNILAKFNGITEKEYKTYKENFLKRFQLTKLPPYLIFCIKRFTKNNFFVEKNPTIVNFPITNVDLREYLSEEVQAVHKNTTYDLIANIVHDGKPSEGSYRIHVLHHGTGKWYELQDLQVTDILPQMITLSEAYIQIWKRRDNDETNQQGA
In short: as §1

[5] = biological target: T4, USP4 (UniProt Q13107)
T4 sequence (whole entry): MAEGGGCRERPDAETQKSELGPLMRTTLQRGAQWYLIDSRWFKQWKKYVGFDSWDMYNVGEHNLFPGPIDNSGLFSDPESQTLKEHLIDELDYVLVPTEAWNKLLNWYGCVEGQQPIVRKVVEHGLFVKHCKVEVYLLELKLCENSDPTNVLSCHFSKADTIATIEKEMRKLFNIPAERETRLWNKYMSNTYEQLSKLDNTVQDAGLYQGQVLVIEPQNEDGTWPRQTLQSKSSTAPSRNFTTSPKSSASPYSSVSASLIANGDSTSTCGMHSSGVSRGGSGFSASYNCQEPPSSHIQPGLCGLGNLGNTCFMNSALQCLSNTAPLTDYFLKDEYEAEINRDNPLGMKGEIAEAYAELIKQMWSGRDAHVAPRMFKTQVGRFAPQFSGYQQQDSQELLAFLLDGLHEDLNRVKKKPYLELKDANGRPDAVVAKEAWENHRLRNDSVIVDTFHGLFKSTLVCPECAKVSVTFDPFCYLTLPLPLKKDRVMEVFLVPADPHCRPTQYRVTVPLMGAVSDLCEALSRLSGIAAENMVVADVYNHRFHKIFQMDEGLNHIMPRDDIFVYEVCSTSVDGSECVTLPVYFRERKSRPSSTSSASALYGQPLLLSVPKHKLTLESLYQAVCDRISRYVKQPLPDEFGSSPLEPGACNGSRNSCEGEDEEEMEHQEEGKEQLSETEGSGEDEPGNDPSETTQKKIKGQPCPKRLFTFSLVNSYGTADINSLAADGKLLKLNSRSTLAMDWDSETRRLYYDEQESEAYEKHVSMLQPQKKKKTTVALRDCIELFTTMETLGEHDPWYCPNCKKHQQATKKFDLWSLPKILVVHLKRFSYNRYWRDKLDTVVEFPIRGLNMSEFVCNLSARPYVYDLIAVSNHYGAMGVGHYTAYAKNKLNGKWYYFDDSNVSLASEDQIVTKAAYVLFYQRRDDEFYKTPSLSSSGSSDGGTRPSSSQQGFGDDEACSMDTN
In short: as §1

Measured: log2 ratio of Biotin-Ahx-Ub-VS probe labelling

Sequence of USP34 (Q70CQ2 whole entry, the tested form may be a part): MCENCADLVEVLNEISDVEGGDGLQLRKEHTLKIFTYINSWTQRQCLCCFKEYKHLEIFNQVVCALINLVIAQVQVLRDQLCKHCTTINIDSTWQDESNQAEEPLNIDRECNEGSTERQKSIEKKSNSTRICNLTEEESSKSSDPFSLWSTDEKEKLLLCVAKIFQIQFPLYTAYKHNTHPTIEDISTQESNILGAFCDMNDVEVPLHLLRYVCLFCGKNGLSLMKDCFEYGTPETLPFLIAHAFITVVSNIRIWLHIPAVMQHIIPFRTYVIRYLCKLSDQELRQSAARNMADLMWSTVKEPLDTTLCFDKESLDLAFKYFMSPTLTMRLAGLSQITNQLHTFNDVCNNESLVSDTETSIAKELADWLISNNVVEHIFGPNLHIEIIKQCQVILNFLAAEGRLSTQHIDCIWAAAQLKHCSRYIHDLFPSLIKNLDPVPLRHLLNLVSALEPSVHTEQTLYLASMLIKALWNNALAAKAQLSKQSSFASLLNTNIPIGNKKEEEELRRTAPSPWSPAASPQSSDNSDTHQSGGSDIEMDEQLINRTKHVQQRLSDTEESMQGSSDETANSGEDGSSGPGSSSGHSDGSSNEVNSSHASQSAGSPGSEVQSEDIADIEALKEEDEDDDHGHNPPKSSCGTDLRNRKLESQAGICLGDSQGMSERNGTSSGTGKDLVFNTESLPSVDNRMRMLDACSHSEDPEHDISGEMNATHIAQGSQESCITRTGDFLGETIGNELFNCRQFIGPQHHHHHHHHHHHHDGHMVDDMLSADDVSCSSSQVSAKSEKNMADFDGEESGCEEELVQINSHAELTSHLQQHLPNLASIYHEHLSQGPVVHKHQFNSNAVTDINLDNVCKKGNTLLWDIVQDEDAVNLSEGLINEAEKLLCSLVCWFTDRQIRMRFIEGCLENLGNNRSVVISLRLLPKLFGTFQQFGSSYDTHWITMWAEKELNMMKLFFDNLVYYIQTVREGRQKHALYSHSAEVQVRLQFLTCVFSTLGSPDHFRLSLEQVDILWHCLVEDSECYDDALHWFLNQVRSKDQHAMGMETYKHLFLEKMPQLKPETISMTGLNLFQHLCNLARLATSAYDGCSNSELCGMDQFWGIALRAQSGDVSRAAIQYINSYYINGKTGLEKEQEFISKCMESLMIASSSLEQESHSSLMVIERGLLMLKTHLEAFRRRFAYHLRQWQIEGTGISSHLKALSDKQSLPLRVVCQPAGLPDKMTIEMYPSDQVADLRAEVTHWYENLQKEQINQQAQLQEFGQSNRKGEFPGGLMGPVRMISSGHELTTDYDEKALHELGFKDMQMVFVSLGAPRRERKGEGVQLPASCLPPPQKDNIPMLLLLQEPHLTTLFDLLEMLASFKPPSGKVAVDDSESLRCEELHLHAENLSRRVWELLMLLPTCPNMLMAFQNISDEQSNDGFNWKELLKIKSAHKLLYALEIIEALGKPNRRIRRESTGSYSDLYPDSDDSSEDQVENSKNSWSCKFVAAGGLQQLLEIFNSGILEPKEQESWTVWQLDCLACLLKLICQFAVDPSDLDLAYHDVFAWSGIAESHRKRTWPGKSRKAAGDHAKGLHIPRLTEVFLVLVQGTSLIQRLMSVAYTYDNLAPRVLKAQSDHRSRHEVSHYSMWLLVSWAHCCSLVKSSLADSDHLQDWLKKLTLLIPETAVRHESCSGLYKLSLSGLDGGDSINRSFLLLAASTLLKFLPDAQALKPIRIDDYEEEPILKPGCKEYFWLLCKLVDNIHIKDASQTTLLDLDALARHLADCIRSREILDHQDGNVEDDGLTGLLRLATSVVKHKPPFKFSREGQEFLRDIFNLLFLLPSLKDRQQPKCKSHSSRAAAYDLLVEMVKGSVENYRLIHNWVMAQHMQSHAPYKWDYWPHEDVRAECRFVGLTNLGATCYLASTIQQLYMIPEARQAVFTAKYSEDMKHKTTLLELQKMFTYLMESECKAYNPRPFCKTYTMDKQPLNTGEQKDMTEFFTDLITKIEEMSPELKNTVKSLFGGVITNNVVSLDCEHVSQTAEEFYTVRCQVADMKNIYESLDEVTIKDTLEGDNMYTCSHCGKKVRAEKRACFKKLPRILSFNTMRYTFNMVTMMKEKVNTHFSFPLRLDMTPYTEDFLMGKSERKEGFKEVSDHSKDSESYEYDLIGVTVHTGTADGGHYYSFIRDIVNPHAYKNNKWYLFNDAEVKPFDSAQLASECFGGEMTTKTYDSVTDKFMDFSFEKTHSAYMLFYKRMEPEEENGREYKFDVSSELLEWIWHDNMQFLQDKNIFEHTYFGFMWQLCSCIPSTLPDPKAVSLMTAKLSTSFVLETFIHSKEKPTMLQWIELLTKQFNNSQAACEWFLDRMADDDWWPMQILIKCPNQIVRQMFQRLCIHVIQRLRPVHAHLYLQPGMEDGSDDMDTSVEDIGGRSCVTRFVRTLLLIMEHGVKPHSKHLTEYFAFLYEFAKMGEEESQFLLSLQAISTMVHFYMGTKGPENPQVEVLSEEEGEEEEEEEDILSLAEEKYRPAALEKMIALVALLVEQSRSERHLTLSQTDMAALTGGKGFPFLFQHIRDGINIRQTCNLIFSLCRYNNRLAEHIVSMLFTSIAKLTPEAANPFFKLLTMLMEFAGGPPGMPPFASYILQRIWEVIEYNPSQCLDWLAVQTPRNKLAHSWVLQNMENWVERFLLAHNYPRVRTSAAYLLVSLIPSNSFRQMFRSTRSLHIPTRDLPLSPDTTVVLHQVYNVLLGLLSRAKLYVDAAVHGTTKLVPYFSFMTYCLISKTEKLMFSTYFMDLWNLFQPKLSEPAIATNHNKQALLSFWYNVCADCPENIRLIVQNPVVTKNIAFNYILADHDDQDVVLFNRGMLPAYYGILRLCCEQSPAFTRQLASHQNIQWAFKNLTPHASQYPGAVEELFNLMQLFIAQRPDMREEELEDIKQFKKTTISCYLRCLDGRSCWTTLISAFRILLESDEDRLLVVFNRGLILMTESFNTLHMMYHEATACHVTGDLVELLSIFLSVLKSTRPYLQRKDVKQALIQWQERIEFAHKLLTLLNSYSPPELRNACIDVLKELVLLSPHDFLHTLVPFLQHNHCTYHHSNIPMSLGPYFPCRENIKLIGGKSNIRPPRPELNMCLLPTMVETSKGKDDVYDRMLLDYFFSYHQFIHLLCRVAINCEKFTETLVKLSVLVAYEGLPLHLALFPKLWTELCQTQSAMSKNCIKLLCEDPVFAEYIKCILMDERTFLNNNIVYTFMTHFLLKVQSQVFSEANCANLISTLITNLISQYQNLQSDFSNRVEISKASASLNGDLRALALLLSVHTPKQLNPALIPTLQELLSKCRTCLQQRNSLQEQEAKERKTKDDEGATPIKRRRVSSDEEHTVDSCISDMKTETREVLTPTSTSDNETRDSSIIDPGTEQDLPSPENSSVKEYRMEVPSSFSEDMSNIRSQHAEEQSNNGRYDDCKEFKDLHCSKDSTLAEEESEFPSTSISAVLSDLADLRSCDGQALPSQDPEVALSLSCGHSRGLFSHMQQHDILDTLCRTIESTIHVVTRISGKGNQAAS

O=C(CCl)NC1CCOc2ccccc21 (stereo not given)
inactive: [1] -0.539 | [2] -0.388 | [3] -0.738 | [4] -0.0973 | [5] -0.674
